The list is not random: actives were taken first. Their share in the collection is about 15%.
Sm TGR block: qHTS Assay for the Inhibitors of Schistosoma Mansoni Peroxiredoxins | AID 485364, 2010 | purified TGR, DTNB reduction, TNB absorbance 405 nm | Potency, µM (doses to about 114 µM), for the others: top-dose activity change, negative = inhibition, hits mostly inhibitors | 3% of 360,000 active; note: potency is the fitted concentration of half-maximal effect; % is set by controls: 0 for no effect and ±100 for the full control effect; nearly all actives have a fitted effect of over 60% in size
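First, TGR (20 nM dispensed) and NADPH were mixed with compound. Second, a 15 min room-temperature incubation followed. Third, further NADPH and then DTNB were added to start the reaction. Finally, TNB absorbance was monitored kinetically.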
HCV inhibitor: qHTS Assay for Inhibitors of Hepatitis C Virus (HCV). Huh7.5.1 HCVcc-Cre infection, luciferase reporter, 44 h. Potency, µM (highest dose often 41.8 µM), for the others: top-dose activity change, negative = inhibition, actives largely listed as inhibitors. 3.4% of 340,000 active; note: potency is the fitted concentration of half-maximal effect; % is set by controls: 0 for no effect and ±100 for the full control effect
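Cells (1,000/well) were plated 4 h before compound, then infected with HCVcc-Cre virus (~0.5 moi). After 44 h further culture, infection was read as luciferase luminescence following a 15 min substrate incubation at room temperature.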
SARS PLpro yeast: qHTS of Yeast-based Assay for SARS-CoV PLP; S. cerevisiae expressing SARS-CoV PLpro, growth rescue; Potency, µM (series often up to 32.9 µM), for the others: at the highest dose activity, positive = growth rescue, usual class: activators; 0.19% of 330,000 active; calls by dose curve; note: potency is the fitted concentration of half-maximal effect; 0% is about no effect; nearly all actives have a fitted effect of over 55% in size
HCMV antiviral: qHTS Assay for inhibitors of the human cytomegalovirus (HCMV); AID 1259415, 2018; activity change, negative = inhibition, % at 57.5 µM; 4.5% of 410,000 active; HFF cells, HCMV-luciferase reporter, 72 h; hits give low values; in the data active = activity change below about -60%; inconclusive = no clear call, values can overlap the other calls; inactive = above about -39%; note: % is set by controls: 0 for no effect and ±100 for the full control effect
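Steps: HFFs plated, 16 h 37C; compounds added; HCMV-luciferase added to MOI 1 PFU/cell; 72 h 37C; OneGlo reagent, 5 min room temperature; luminescence read, normalized to controls.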
Pf growth 48h: Primary qHTS for delayed death inhibitors of the malarial parasite plastid, 48 hour incubation | P. falciparum luciferase growth in erythrocytes, 48 h | Potency, µM (doses to about 28.7 µM), without a hit: at the top dose activity change, negative = inhibition, usual class: inhibitors | 5.9% of 310,000 active; note: potency is the fitted concentration of half-maximal effect; % is set by controls: 0 for no effect and ±100 for the full control effect
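Read-out is firefly luciferase luminescence from an integrated reporter in P. falciparum, so falling signal marks reduced parasite growth. Infected erythrocytes were at 2% hematocrit and 0.1% parasitemia (final) in Albumax-supplemented RPMI 1640.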
Pf growth 96h: Primary qHTS for delayed death inhibitors of the malarial parasite plastid, 96 hour incubation. P. falciparum luciferase reporter growth, 96 h. Potency, µM (top dose mostly 28.7 µM), without a hit: at the highest dose activity change, negative = inhibition, actives largely listed as inhibitors. 6.9% of 320,000 active. AID 504834, 2011; note: potency is the fitted concentration of half-maximal effect; % is set by controls: 0 for no effect and ±100 for the full control effect
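Two-generation exposure (96 h) targets delayed-death phenotype. Reporter parasites carrying integrated firefly luciferase, in red cells at 2% hematocrit and 0.05% parasitemia final, kept at 37 C, 5% CO2; luminescence loss indicates inhibition.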
The depositor's hits bear a star; ? = inconclusive; nt = not tested or not shown; [ ] = remark or other dose. Unless noted, calls come from the whole dose curve; as a rule, active = well fitted curve in the direction sought with a large enough effect; inconclusive = small, poorly fitted or top-dose-only effect, or another doubt; inactive = no such curve, though single readings can be large; an effect the other way counts as inactive or inconclusive.

SMILES | Sm TGR block | HCV inhibitor | SARS PLpro yeast | HCMV antiviral | Pf growth 48h | Pf growth 96h
O=[N+]([O-])c1ccc(Cl)c(S(=O)(=O)/N=C(/c2ccccc2)N2CCOCC2)c1 | 0% | 4% | 2% | -105* | 10% | 53%
COc1ccc(O)c(C=Nc2cc(NC(C)=O)c(Cl)cc2Cl)c1 | -27% | -4% | -7% | -102* | 5% | ?
COc1ccc(/C=N\NC(=O)c2ccccc2Br)cc1COc1ccccc1 | -16% | 14µM* | 1% | ? | 9% | -20%
COc1ccc(-n2c(SCC(=O)N/N=C(\C)c3cccnc3)nc3ccccc3c2=O)cc1 | -4% | -29% | 1% | ? | -23% | ?
C[C@]12c3[nH]c4ccc(Cl)cc4c3CCN1C(=O)[C@@H](CC(=O)NCc1cccc(C(F)(F)F)c1)C[C@@H]2C(=O)N1CCCCC1 | nt | 25µM* | 2% | -104* | nt | nt
Cc1cc(C)n(-c2ccc(Cl)c(C(=O)Nc3ccc(-c4nnc5n4CCCCC5)cc3)n2)n1 | -2% | ? | 0% | -24 | ? | 8.3µM*
CC1(C)Oc2ccc(C(=O)N/N=C/c3ccc(O)cc3)cc2NC1=O | -4% | 5% | 12% | 11 | 26% | 28%
O=C(Nc1ccccc1)c1cc2c(-c3ccccc3)nn(-c3ccccc3)c2s1 | 1% | nt | nt | -31 | nt | nt
O=C(CSc1cccc[n+]1[O-])Nc1ccc(N2CCOCC2)cc1 | -15% | nt | 1% | -17 | 13% | 25%
NC(=O)COC(=O)c1c2c(nc3ccccc13)CCCCC2 | 0% | -30% | -4% | -12 | -20% | -13%
CCCc1nc2ccccc2c(C(=O)OCC(=O)NCc2ccc3c(c2)OCO3)c1CC | 12% | ? | -32% | -7 | 10µM* | 8.3µM*
Cc1cc(C)c(S(=O)(=O)NCc2ccc3c(c2)OCO3)cc1C | -19% | -5% | -9% | -11 | 80% | -1%
CSc1nnc(CNS(=O)(=O)c2ccc(Br)cc2)n1C | 10% | 17% | 2% | 57 | ? | 0%
CCN(CC)S(=O)(=O)c1ccc(N2CCOCC2)c(NC(=O)COc2ccc(Cl)cc2)c1 | 4% | 10µM* | -4% | ? | ? | ?
CC(=O)Nc1ccc(CCCCc2ccc(NC(C)=O)cc2)cc1 | nt | -1% | nt | -17 | nt | nt
CCOC(=O)CC1Sc2ccccc2NC1=O (configuration not stated) | -16% | 10% | -6% | 8 | 6% | 44%
CCOC(=O)c1c(NC(=O)COC(=O)Cc2ccccc2[N+](=O)[O-])sc(C(=O)N(C)C)c1C | -1% | 10µM* | 3% | -3 | ? | 0%
CSc1ccc2c(c1)N(CCC1CCCCN1C)c1ccccc1S2 (configuration not stated) | 5% | ? | -3% | ? | 9.3µM* | ?
O=C(NNC(=O)c1ccccc1OCc1ccccc1)c1ccccc1O | -23% | ? | ? | -88* | ? | ?
Cc1ccc(NC(=O)C2CC(=O)Nc3ncnn32)c(C)c1 (configuration not stated) | 56µM* | 0% | -3% | 1 | -1% | 5%
N#Cc1nc(-c2ccc(OCc3ccc(Cl)cc3)cc2)oc1N1CCOCC1 | 0% | ? | ? | 51 | 23% | 10µM*
CC(=O)NC(CCS(C)(=O)=O)C(=O)Nc1ccccc1 (configuration not stated) | -8% | 7% | -2% | 30 | 19% | 25%
CSc1nsc(SCc2cnc(C)nc2N)n1 | 40µM* | 12% | 0% | -8 | 20% | nt
CC(=O)c1cccc(NC(=O)/C=C/c2ccc([N+](=O)[O-])s2)c1 | 4% | ? | 0% | -96* | -6% | ?
CCCCCCc1ccc(-c2ccc(C#N)cc2)cc1 | nt | nt | nt | -25 | nt | nt
SMILES | Sm TGR block | HCV inhibitor | SARS PLpro yeast | HCMV antiviral | Pf growth 48h | Pf growth 96h
CCc1nc(N2CCC3(CC2)OCCO3)c2nnn(Cc3ccccc3)c2n1 | -2% | ? | 3% | 0 | ? | 0%
Cc1c(Br)c([N+](=O)[O-])nn1C(C)C(=O)N1CCc2ccccc2C1 (configuration not stated) | -21% | -15% | 1% | -25 | 202% | -3%
CCN(CC)CCNC(=O)c1ccccc1C(=O)c1ncc[nH]1 | 2% | 17% | 1% | -7 | -14% | 1.7µM*
COc1cccc2[nH]c3c(N4CCC5(CC4)OCCO5)ncnc3c12 | 4% | 0% | 0% | -35 | 21% | 0%
Cc1ccc(CSCCNC(=O)c2ccc(N(C)S(=O)(=O)c3ccccc3)cc2)cc1 | 2% | 11µM* | -6% | -12 | 6% | 77%
Cc1ccc(S(=O)(=O)C2(C(=O)N3CCCCCC3)CC2)cc1 | 0% | 12% | -1% | 3 | -1% | 4.1µM*
CCOc1ccc2nc(SCC(=O)N3CCCCCC3)c(C#N)cc2c1 | 5% | 7.9µM* | -2% | 51 | ? | 46%
CCN=C1SC(C(=O)Nc2ccc(OC)cc2)CC(=O)N1CC (configuration not stated) | -12% | -11% | 2% | -37 | 10% | 9%
O=C(NC(=S)NNS(=O)(=O)c1ccccc1)c1ccccc1[N+](=O)[O-] | 28µM* | 43% | 5% | -17 | 9% | 35%
FC(F)(F)c1cnc(Sc2ncn[nH]2)c(Cl)c1 | 3% | 1% | -3% | -37 | -19% | 24%
CCNC(=O)c1cc2c(=O)n3cccc(C)c3nc2n(CCc2ccccc2)c1=N | -9% | ? | 1% | -103* | 1.7µM* | nt
Cc1cccc(C)c1NC(=O)CN(C)C(=O)c1ccc(OCc2ccccc2)cc1 | nt | nt | nt | -20 | nt | nt
COC(=O)c1ccc(NC(=O)C[n+]2ccccc2)cc1 | -25% | 10% | -2% | 19 | -5% | 13µM*
CCOc1ccc(NC(=O)CN(C)C(=O)c2ccncc2)cc1OCC | 25µM* | 8% | -2% | 7 | 9% | ?
CN(C)CCCNS(=O)(=O)c1ccc(Cl)s1 | -21% | 11% | -1% | 38 | 0% | ?
C=CCn1c(=O)c(C(=O)NCc2ccccc2)c(O)c2ccccc21 | -14% | ? | ? | -25 | 13% | -13%
Cc1cccc(OCc2cc(=O)n3c(-c4ccccc4)csc3n2)c1C | 1% | nt | nt | -103* | nt | nt
CC(=O)Nc1ccc(NS(=O)(=O)c2c(C(=O)N3CCC(C)CC3)c(C)n(C)c2C)cc1 | -8% | nt | nt | ? | nt | nt
CC(C)C[C@@H](CN1CCC[C@@H]1CN1C(=S)NC[C@@H]1Cc1ccc(O)cc1)N1C[C@H](Cc2ccc(O)cc2)N(CC2CCCCC2)C1=S | nt | nt | nt | -100* | nt | nt
